# Data published in the supplement of paper PMC4466140.
# Legend:
# Assay in all cases: SPOT peptide array binding signal intensity (averaged, normalized) (arbitrary units (background-subtracted, floor 0; scale differs between SH3 domains)); higher = stronger binding of the SH3 domain to the peptide
# AgAbp1 = target: AgAbp1
# Protocol: (§1)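 GST-tagged SH3 domains from S. cerevisiae (Sc), A. gossypii (Ag), C. albicans (Ca) and S. pombe (Sp) were incubated at 10 ug/ml overnight at 4 C on cellulose SPOT membranes carrying 292 synthetic 15-mer peptides mined from the S. cerevisiae proteome (cysteines replaced by serines). Binding was detected with anti-GST antibody, HRP secondary and chemiluminescence, quantified with Genespotter, and reported as normalized spot intensities averaged over biological replicates.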
# AgBbc1 = target: AgBbc1
# Protocol: as §1
# AgBem1-D1 = target: AgBem1-D1
# Protocol: as §1
# AgBzz1-D1 = target: AgBzz1-D1
# Protocol: as §1
# AgBzz1-D2 = target: AgBzz1-D2
# Protocol: as §1
# AgCyk3 = target: AgCyk3
# Protocol: as §1
# AgFus1 = target: AgFus1
# Protocol: as §1
# AgHof1 = target: AgHof1
# Protocol: as §1
# AgHse1 = target: AgHse1
# Protocol: as §1
# AgLsb1 = target: AgLsb1
# Protocol: as §1
# AgLsb4 = target: AgLsb4
# Protocol: as §1
# AgMyo5 = target: AgMyo5
# Protocol: as §1
# AgNbp2 = target: AgNbp2
# Protocol: as §1
# AgRvs167 = target: AgRvs167
# Protocol: as §1
# AgSho1 = target: AgSho1
# Protocol: as §1
# AgSla1-D1-D2 = target: AgSla1-D1-D2
# Protocol: as §1
# AgSla1-D3 = target: AgSla1-D3
# Protocol: as §1
# CaAbp1-D1 = target: CaAbp1-D1
# Protocol: as §1
# CaAbp1-D2 = target: CaAbp1-D2
# Protocol: as §1
# CaBbc1 = target: CaBbc1
# Protocol: as §1
# CaBem1-D1 = target: CaBem1-D1
# Protocol: as §1
# CaBzz1-D1 = target: CaBzz1-D1
# Protocol: as §1
# CaBzz1-D2 = target: CaBzz1-D2
# Protocol: as §1
# CaCyk3 = target: CaCyk3
# Protocol: as §1
# CaFus1 = target: CaFus1
# Protocol: as §1
# CaHof1 = target: CaHof1
# Protocol: as §1
# CaHse1 = target: CaHse1
# Protocol: as §1
# CaLsb1 = target: CaLsb1
# Protocol: as §1
# CaLsb4 = target: CaLsb4
# Protocol: as §1
# CaMyo5 = target: CaMyo5
# Protocol: as §1
binder,measurement,setting,value
VQKRKLPLPGSIASA,SPOT peptide array binding signal intensity,AgAbp1,40
same,SPOT peptide array binding signal intensity,AgBbc1,39.2
same,SPOT peptide array binding signal intensity,AgBem1-D1,7.25
same,SPOT peptide array binding signal intensity,AgBzz1-D1,47.8
same,SPOT peptide array binding signal intensity,AgBzz1-D2,90.2
same,SPOT peptide array binding signal intensity,AgCyk3,0.5
same,SPOT peptide array binding signal intensity,AgFus1,≤ 0
same,SPOT peptide array binding signal intensity,AgHof1,24.6
same,SPOT peptide array binding signal intensity,AgHse1,58.5
same,SPOT peptide array binding signal intensity,AgLsb1,≤ 0
same,SPOT peptide array binding signal intensity,AgLsb4,≤ 0
same,SPOT peptide array binding signal intensity,AgMyo5,6.25
same,SPOT peptide array binding signal intensity,AgNbp2,≤ 0
same,SPOT peptide array binding signal intensity,AgRvs167,0.75
same,SPOT peptide array binding signal intensity,AgSho1,1.5
same,SPOT peptide array binding signal intensity,AgSla1-D1-D2,6.5
same,SPOT peptide array binding signal intensity,AgSla1-D3,≤ 0
same,SPOT peptide array binding signal intensity,CaAbp1-D1,419
same,SPOT peptide array binding signal intensity,CaAbp1-D2,782
same,SPOT peptide array binding signal intensity,CaBbc1,442
same,SPOT peptide array binding signal intensity,CaBem1-D1,13
same,SPOT peptide array binding signal intensity,CaBzz1-D1,94
same,SPOT peptide array binding signal intensity,CaBzz1-D2,44.6
same,SPOT peptide array binding signal intensity,CaCyk3,≤ 0
same,SPOT peptide array binding signal intensity,CaFus1,≤ 0
same,SPOT peptide array binding signal intensity,CaHof1,≤ 0
same,SPOT peptide array binding signal intensity,CaHse1,≤ 0
same,SPOT peptide array binding signal intensity,CaLsb1,≤ 0
same,SPOT peptide array binding signal intensity,CaLsb4,≤ 0
same,SPOT peptide array binding signal intensity,CaMyo5,0.5
